Measurements from PubChem BioAssay AID1159580 (chemical genetic matrix, 2015).
Hit rate of the full screen: of about 5,500 compounds, about 2,000 (36%) were called active. Inconclusive results (about 18%) are left out. No stated cut-off is given here; in the data, active means normalized growth mostly below about 0.91 (no sharp cut-off); inconclusive means no clear call, values can overlap the other calls; inactive means mostly above about 0.92. The list shows a part of the results.

Experiment: chemical genetic growth profiling, strain panel (AID 1159580);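 further: tested at 20 µM; growth read once vehicle control cultures reached saturation at 30 °C; 1 = growth at the plate median or of vehicle wells; lower values mean less growth of the strain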
Conditions: growth OD

Measured: normalized growth

COC1=CC(=O)OC(CCc2ccc(OC)c(OC)c2)C1 (stereo unspecified)
inactive: S. cerevisiae deletion strains, locus YAL013W, strain DEP1, hits give low values 0.988 | S. cerevisiae deletion strains, locus YBR021W, strain FUR4, hits give low values 0.991 | S. cerevisiae deletion strains, locus YBR229C, strain ROT2, hits give low values 1.01 | S. cerevisiae deletion strains, locus YCL029C, strain bik1, hits give low values 1.03 | S. cerevisiae deletion strains, locus YDL035C, strain GPR1, hits give low values 1.01 | S. cerevisiae deletion strains, locus YDL074C, strain BRE1, hits give low values 1.02 | S. cerevisiae deletion strains, locus YDL101C, strain DUN1, hits give low values 1.01 | S. cerevisiae deletion strains, locus YDL134C, strain PPH21, hits give low values 1 | S. cerevisiae deletion strains, locus YDL185W, strain tfp1, hits give low values 1.02 | S. cerevisiae deletion strains, locus YDL192W, strain arf1, hits give low values 1.02 | S. cerevisiae deletion strains, locus YDR101C, strain arx1, hits give low values 1.01 | S. cerevisiae deletion strains, locus YDR150W, strain NUM1, hits give low values 1.01 | S. cerevisiae deletion strains, locus YDR162C, strain NBP2, hits give low values 1.01 | S. cerevisiae deletion strains, locus YDR318W, strain mcm21, hits give low values 1.01 | S. cerevisiae deletion strains, locus YDR388W, hits give low values 1.01 | S. cerevisiae deletion strains, locus YDR502C, strain sam2, hits give low values 1.01 | S. cerevisiae deletion strains, locus YEL061C, strain CIN8, hits give low values 1.01 | S. cerevisiae deletion strains, locus YER110C, hits give low values 1.02 | S. cerevisiae deletion strains, locus YER155C, strain BEM2, hits give low values 1.01 | S. cerevisiae deletion strains, locus YER167W, strain BCK2, hits give low values 1.02 | S. cerevisiae deletion strains, locus YGL078C, strain dbp3, hits give low values 1.02 | S. cerevisiae deletion strains, locus YGL086W, strain mad1, hits give low values 1.02 | S. cerevisiae deletion strains, locus YGL248W, strain PDE1, hits give low values 1.01 | S. cerevisiae deletion strains, locus YGR078C, strain PAC10, hits give low values 1.01 | S. cerevisiae deletion strains, locus YGR135W, strain pre9, hits give low values 1.01 | S. cerevisiae deletion strains, locus YGR229C, strain SMI1, hits give low values 1 | S. cerevisiae deletion strains, locus YGR252W, strain gcn5, hits give low values 1 | S. cerevisiae deletion strains, locus YHR030C, strain SLT2, hits give low values 1.01 | S. cerevisiae deletion strains, locus YHR079C, strain IRE1 (second series), hits give low values 1.01 | S. cerevisiae deletion strains, locus YHR094C, strain hxt1, hits give low values 1.01 | S. cerevisiae deletion strains, locus YHR129C, strain ARP1, hits give low values 1.01 | S. cerevisiae deletion strains, locus YHR200W, strain rpn10, hits give low values 1.01 | S. cerevisiae deletion strains, locus YIL066C, strain RNR3, hits give low values 1 | S. cerevisiae deletion strains, locus YIL073C, strain SPO22, hits give low values 1.07 | S. cerevisiae deletion strains, locus YIL125W, strain kgd1, hits give low values 1.02 | S. cerevisiae deletion strains, locus YIR030C, strain dcg1, hits give low values 1.01 | S. cerevisiae deletion strains, locus YJL095W, strain BCK1, hits give low values 1.02 | S. cerevisiae deletion strains, locus YJL134W, strain LCB3, hits give low values 1 | S. cerevisiae deletion strains, locus YJL168C, strain set2, hits give low values 1 | S. cerevisiae deletion strains, locus YJL187C, strain SWE1 (second series), hits give low values 1.01 | S. cerevisiae deletion strains, locus YJR043C, strain POL32, hits give low values 1.02 | S. cerevisiae deletion strains, locus YJR075W, strain HOC1, hits give low values 1.02 | S. cerevisiae deletion strains, locus YKL009W, strain mrt4, hits give low values 1.03 | S. cerevisiae deletion strains, locus YKL068W, hits give low values 1.01 | S. cerevisiae deletion strains, locus YKL085W, strain MDH1 (second series), hits give low values 1.01 | S. cerevisiae deletion strains, locus YKL085W, strain MDH1, hits give low values 1.01 | S. cerevisiae deletion strains, locus YKL190W, strain CNB1, hits give low values 1.01 | S. cerevisiae deletion strains, locus YKR001C, strain vps1, hits give low values 1.04 | S. cerevisiae deletion strains, locus YLR039C, strain RIC1, hits give low values 1.07 | S. cerevisiae deletion strains, locus YLR058C, strain SHM2, hits give low values 1.01 | S. cerevisiae deletion strains, locus YLR102C, strain apc9, hits give low values 1.01 | S. cerevisiae deletion strains, locus YLR262C, strain YPT6, hits give low values 1.07 | S. cerevisiae deletion strains, locus YLR268W, strain sec22, hits give low values 1.01 | S. cerevisiae deletion strains, locus YLR330W, strain CHS5, hits give low values 1.01 | S. cerevisiae deletion strains, locus YLR342W, strain FKS1 (second series), hits give low values 1.01 | S. cerevisiae deletion strains, locus YLR371W, strain rom2, hits give low values 1.01 | S. cerevisiae deletion strains, locus YLR418C, strain cdc73, hits give low values 1.01 | S. cerevisiae deletion strains, locus YML016C, strain PPZ1, hits give low values 1.01 | S. cerevisiae deletion strains, locus YML032C, strain rad52, hits give low values 1.04 | S. cerevisiae deletion strains, locus YML124C, strain tub3, hits give low values 1.02 | S. cerevisiae deletion strains, locus YMR078C, strain ctf18, hits give low values 1.02 | S. cerevisiae deletion strains, locus YMR223W, strain ubp8, hits give low values 1.02 | S. cerevisiae deletion strains, locus YMR263W, strain SAP30, hits give low values 1.01 | S. cerevisiae deletion strains, locus YMR307W, strain GAS1, hits give low values 1.03 | S. cerevisiae deletion strains, locus YNL067W, strain RPL9B, hits give low values 1.01 | S. cerevisiae deletion strains, locus YNL128W, strain TEP1, hits give low values 1.01 | S. cerevisiae deletion strains, locus YNL153C, strain GIM3, hits give low values 1.01 | S. cerevisiae deletion strains, locus YNL233W, strain BNI4, hits give low values 1 | S. cerevisiae deletion strains, locus YNL250W, strain rad50, hits give low values 1.01 | S. cerevisiae deletion strains, locus YNL271C, strain bni1, hits give low values 1.01 | S. cerevisiae deletion strains, locus YNL298W, strain CLA4, hits give low values 1.02 | S. cerevisiae deletion strains, locus YNL307C, strain MCK1, hits give low values 1.01 | S. cerevisiae deletion strains, locus YNL322C, strain KRE1, hits give low values 1.01 | S. cerevisiae deletion strains, locus YNR052C, strain pop2, hits give low values 1.02 | S. cerevisiae deletion strains, locus YOL006C, strain TOP1, hits give low values 1.09 | S. cerevisiae deletion strains, locus YOL012C, strain htz1 1.25 | S. cerevisiae deletion strains, locus YOL147C, strain pex11, hits give low values 1.01 | S. cerevisiae deletion strains, locus YOR061W, strain CKA2, hits give low values 1.01 | S. cerevisiae deletion strains, locus YOR069W, strain VPS5, hits give low values 1 | S. cerevisiae deletion strains, locus YOR136W, strain idh2, hits give low values 1.02 | S. cerevisiae deletion strains, locus YOR144C, strain elg1, hits give low values 1.02 | S. cerevisiae deletion strains, locus YOR184W, strain ser1, hits give low values 1.03 | S. cerevisiae deletion strains, locus YOR316C, strain cot1, hits give low values 1.02 | S. cerevisiae deletion strains, locus YPL055C, strain LGE1, hits give low values 1.02 | S. cerevisiae deletion strains, locus YPL241C, strain CIN2, hits give low values 1 | S. cerevisiae deletion strains, locus YPR119W, strain clb2, hits give low values 1.01 | S. cerevisiae deletion strains, locus YPR141C, strain kar3, hits give low values 1.03 | S. cerevisiae deletion strains, locus YPR163C, strain tif3, hits give low values 1.02 | S. cerevisiae deletion strains, locus YPR167C, strain met16, hits give low values 1.02 | S. cerevisiae deletion strains, strain wtn01, hits give low values 1.01 | S. cerevisiae strains, strain wild type, hits give low values 0.999
